# Experimental data: ChEMBL document CHEMBL3988442, “University of Dundee, Small-Polar-MMV Screening Library” (2021)
# Biological target: AMP-activated protein kinase, AMPK (Homo sapiens) (UniProt P54646+O43741+P54619+Q9UGJ0+Q9Y478+Q13131+Q9UGI9)
# Experiment: AMP-dependent Kinase enzyme assay. An in vitro enzyme assay that detects ADP turnover that is directly proportional to AMPK activity. This uses naive AMPK that is activated during the assay with MK-8722
# Assay type: functional
# Design: scale not given: direction of the effect not stated beside the values
# Conditions: 30 µM
row,Structure (SMILES),Percent Effect [%]
1,CCCOc1ccc2c(c1)OCC(CNC1CCc3ncnn3C1)=C2 (centres undefined),10.2
2,COc1ncccc1N(C)C(=O)Cn1cc(-c2ccccc2)nn1,-1.29
3,Cn1cc(S(=O)(=O)NCCc2ccsc2)cn1,13.7
4,CCCNC(=O)c1[nH]nc(C2CC2)c1Br,2.02
5,COc1cccc(CN(C)Cc2c(C)noc2C)c1OC,18.1
6,CN(C)c1cccc(C(=O)Nc2cnn(Cc3ccccn3)c2)c1,-43.1
7,COc1ccccc1CNC(=O)C(C)N1CC(n2nc(C)cc2C)C1 (centres undefined),3.14
8,Cc1nn(C)c(C)c1-c1ccc(=O)n(C(C)C(=O)NC2CCCCC2)n1 (centres undefined),12.6
9,CCC[C@@H]1CN(Cc2cc(C#N)n(C)c2C)C[C@H]1NS(C)(=O)=O,-87.1
10,Cc1nn(C)c(C)c1-c1ccc(=O)n(C(C)C(=O)NC2CCCC2)n1 (centres undefined),9.03
11,CCOc1ccccc1C(C(=O)O)N(C)Cc1cc(C)[nH]n1 (centres undefined),5.49
12,Cc1nccn1CCN1C(=O)CC2(CCCC2)CC1=O,8.33
13,CC1(C)CN(Cc2ccncc2)CCS1(=O)=O,-9.12
14,CCC(CNS(=O)(=O)c1cccc(C(=O)OC)c1)N1CCCC1 (centres undefined),-8.76
15,O=S(=O)(Nc1ccc2c(c1)OCCO2)N1CCCCC1,12.8
16,CCc1nc2n(n1)CC(NCc1nc3ccccc3nc1C)CC2 (centres undefined),-2.35
17,c1ccc(-c2cc(CN3CCCCCC3c3ccco3)on2)nc1 (centres undefined),8.41
18,N#CCCN(C(=O)CCc1cscn1)c1ccc2c(c1)OCCO2,-3.58
19,COc1ccccc1C(C)(C)NC(=O)c1ccc(F)c(NC(C)=O)c1,-4.2
20,O=C(O)CCn1ccc2c(nnc3c(-c4ccc(F)cc4)cnn32)c1=O,18.8

row,Structure (SMILES),Percent Effect [%]
1,CS(=O)(=O)CCN1CCSCC1c1ccc(Cl)cc1 (centres undefined),-2.02
2,CCN(Cc1cccnc1)C1CCN(c2ccccc2)C1=O (centres undefined),-2.42
3,CCCn1cc(-c2cc(C(=O)N(C)C)c3ccc(OC)cc3n2)cn1,8.93
4,CN(C)S(=O)(=O)NC1CCCc2c1cnn2-c1ccc(C(C)(C)C)cc1 (centres undefined),88.7
5,CNC(=O)COC(=O)c1cccc(-n2ccc(C(F)(F)F)n2)c1,5.41
6,Cc1nn(CCC(=O)NC2CCCOC2)c(C)c1C (centres undefined),12.2
7,Cc1ccccc1CC(=O)NCc1cnc(CC2CCN(C)CC2)cn1,4.22
8,CNC(=O)c1ccnc(CC2COc3c(cccc3OC)C2)c1 (centres undefined),7.88
9,O=C(c1nc(=O)[nH]c2ccccc12)N1CCCC(CC2CC2)(C(=O)O)C1 (centres undefined),-0.821
10,CS(=O)(=O)NCC1CCCN(Cc2ccccc2F)C1 (centres undefined),-6.5
11,Cc1noc(C)c1C(=O)N1CCC(n2cccn2)CC1,-9.16
12,CC(C)(NCCOc1ccc(CC#N)cc1)c1nccs1,-2.44
13,CC(C)c1nc(CN(C)Cc2ncccc2C(=O)O)cs1,4.59
14,CSCCC(NC(N)=O)C(=O)NCc1ccc(-n2cccn2)cc1 (centres undefined),0.578
15,CN(C)c1ccc(C(=O)Nc2ccn(Cc3ccccn3)n2)cn1,18.9
16,CN1CCN(CCOc2ccc(NC(=O)c3ccoc3)cc2)CC1,-4.02
17,CCc1cc(=O)[nH]c(-c2ccc(NC(CO)CC(C)C)nc2)n1 (centres undefined),4.58
18,CNC(=O)c1cn2cc(-c3ccccc3Cl)n(CC=C(C)C)c(=O)c2n1,3.23
19,CC(NCc1nnc2n1CCCC2)c1nc(C(C)(C)C)no1 (centres undefined),-0.825
